Source: PubChem (National Center for Advancing Translational Sciences (NCATS))
Sampled rows, rich in hits. Any-hit rate of the full collection: about 4.6%.
Tau fil binding: tau filament binding | P10636 | recombinant tau filaments, thioflavin S fluorescence, 15 h; filaments grown with octadecylsulfate alongside compound | Potency, µM (titrated, usually from 57.1 µM), inactives show at the highest dose activity change, negative = inhibition | 71,000 compounds, 2% hits | AID 596;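 note: % is set by controls: 0 for no effect and ±100 for the full control effect; actives lower thioflavin S fluorescence by blocking filaments or displacing dye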
Target sequence (P10636 whole entry, looked up): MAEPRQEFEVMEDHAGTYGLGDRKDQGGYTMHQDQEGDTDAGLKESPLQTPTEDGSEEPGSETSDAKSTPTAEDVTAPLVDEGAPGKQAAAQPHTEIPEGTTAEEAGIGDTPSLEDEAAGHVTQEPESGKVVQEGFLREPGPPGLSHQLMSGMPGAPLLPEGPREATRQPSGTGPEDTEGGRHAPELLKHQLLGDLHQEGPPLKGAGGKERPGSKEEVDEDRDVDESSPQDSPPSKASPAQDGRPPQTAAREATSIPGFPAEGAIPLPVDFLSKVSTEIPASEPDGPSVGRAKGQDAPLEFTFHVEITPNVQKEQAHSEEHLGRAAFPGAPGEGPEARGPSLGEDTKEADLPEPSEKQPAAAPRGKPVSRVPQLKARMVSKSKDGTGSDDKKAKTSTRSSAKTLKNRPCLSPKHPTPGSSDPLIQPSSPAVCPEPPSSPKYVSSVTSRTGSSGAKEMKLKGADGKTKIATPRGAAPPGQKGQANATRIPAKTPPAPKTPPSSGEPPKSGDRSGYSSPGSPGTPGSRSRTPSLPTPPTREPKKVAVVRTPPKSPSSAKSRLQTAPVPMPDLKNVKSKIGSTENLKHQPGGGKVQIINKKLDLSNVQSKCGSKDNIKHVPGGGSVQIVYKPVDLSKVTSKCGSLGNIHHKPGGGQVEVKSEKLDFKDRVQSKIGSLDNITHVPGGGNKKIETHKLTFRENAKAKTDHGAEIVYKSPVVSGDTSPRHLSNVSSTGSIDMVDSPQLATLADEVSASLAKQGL
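His-tagged recombinant human tau (exons 2, 3 and 10 included), 1 uM, was induced to fibrillize by 30 uM sodium octadecylsulfate with compound present. After 15 h at 37 C, thioflavine S fluorescence (ex 450, em 510 nm) was read.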
USP2a inh: blocks human ubiquitin-specific protease USP2a | 60,000 compounds, 0.1% hits | USP2a enzymatic assay, qHTS inhibition | Potency, µM (series often up to 38.3 µM), for the others: at the highest dose activity change, negative = inhibition, actives largely listed as inhibitors | AID 927; note: nearly all actives have a fitted effect of over 60% in size
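USP2 core (20 nM final) was preincubated with compound for 30 min at RT in 20 mM Tris-HCl pH 8.0, 2 mM CaCl2, 2 mM beta-mercaptoethanol; Ub-PLA2 (20 nM) plus NBD C6-HPC (20 uM) then added, fluorescence read after 2.5 h.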
Hsp90 Hop PPI: changes Hsp90-Hop TPR2A binding signal, up or down; AID 595; Potency, µM (titrated, usually from 57 µM), inactives show top-dose activity change, negative = inhibition; 71,000 compounds, 0.44% hits; AlphaScreen TPR2A-His6 binding biotin-Hsp90 C-terminal peptide; active = well fitted curve in either direction with a large enough effect; inconclusive = small, poorly fitted or top-dose-only effect, or another doubt; note: % is set by controls: 0 for no effect and ±100 for the full control effect
15-hLO inh: 15-hLO (ALOX15) enzyme inhibition; P16050; purified 15hLO-1, xylenol orange hydroperoxide absorbance; Potency, µM (series often up to 57.1 µM), inactives show at the top dose activity change, negative = inhibition, usual class: inhibitors; 74,000 compounds, 1.4% hits; AID 887; note: % is set by controls: 0 for no effect and ±100 for the full control effect; nearly all actives have a fitted effect of over 55% in size
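Readout: Fe(III)-xylenol orange absorbance, 573-to-405 nm ratio as reaction progress. Enzyme 40 nM purified human 15hLO-1, substrate 50 uM arachidonic acid, 6 min RT after 15 min compound preincubation; Hepes pH 7.5 buffer with Triton X-100.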
PK Bst: modulators of Bacillus stearothermophilus pyruvate kinase | Potency, µM | purified pyruvate kinase, luminescence ATP production; ribose 5-phosphate activator present at AC10 | 51,000 compounds, 1.2% hits; in the data active = potency below about 11 µM; inconclusive = mostly about 12 µM to 25 µM;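 the screen sought inhibitors and activators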;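 note: scaled between full activation by ribose 5 phosphate and full inhibition by luteolin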
GBA activity: human lysosomal glucosylceramidase modulation. P04062. purified enzyme, resorufin glucoside fluorescence (screen aimed at inhibitors), 20 min. Potency, µM. 48,000 compounds, 1.1% hits. AID 360; in the data active = potency below about 15 µM; inconclusive = mostly about 16 µM to 33 µM;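 note: the screen sought inhibitors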
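Normal human glucocerebrosidase (0.2 nM final) was assayed with resorufin β-D-glucopyranoside (30 uM final) in 50mM citric acid/KH2PO4, 10mM sodium taurocholate, 0.01% tween-20, pH 5.9. Compounds were titrated; fluorescence (Ex 548, Em 600) read after 20 min at RT.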
An asterisk follows results filed as active; ! = a repeat was not active; [ ] = another dose, or the depositor's remark. Unless noted, calls come from the whole dose curve; as a rule, active = well fitted curve in the direction sought with a large enough effect; inconclusive = small, poorly fitted or top-dose-only effect, or another doubt; inactive = no such curve, though single readings can be large; an effect the other way counts as inactive or inconclusive. Potency is the fitted concentration of half-maximal effect.

For CN1CCN(c2ccc(N)c(N3CCN(C)CC3)c2)CC1 the results were Tau fil binding 20µM*, USP2a inh -2.8%, Hsp90 Hop PPI 4.6%, 15-hLO inh -7.0%, PK Bst >57 and GBA activity >76.9.
OCCCBr was read as Tau fil binding 6.6%, Hsp90 Hop PPI -2.0% and 15-hLO inh -5.3%.
For C=CC(=O)OCC the results were Tau fil binding -10.3%, Hsp90 Hop PPI -0.5% and 15-hLO inh -2.5%.
For C[C@H](N)[C@H](O)c1ccc(O)c(O)c1 the results were Tau fil binding 21.2%[25.6 µM], USP2a inh -1.4%[17.1 µM], Hsp90 Hop PPI inconclusive and 15-hLO inh 3.16µM*!.
`O=C(Cc1ccccc1)N1CCN(Cc2c[nH]c3ccccc23)CC1` gave Tau fil binding -7.3%, USP2a inh 8.3%, Hsp90 Hop PPI -3.0%, 15-hLO inh -6.3%, PK Bst >57 and GBA activity >76.9.
`Cc1cc2c(C(C)C)c(O)c(O)c(C=O)c2c(O)c1-c1c(C)cc2c(C(C)C)c(O)c(O)c(C=O)c2c1O` gave Tau fil binding 1µM*, USP2a inh 23.5%[17.1 µM], Hsp90 Hop PPI inconclusive and 15-hLO inh inconclusive.
O=c1[nH]c(=O)n(Cc2ccccc2)c(O)c1C=NCCCn1ccnc1 was read as Tau fil binding -0.3%, USP2a inh -1.0%, Hsp90 Hop PPI 15.8µM*, 15-hLO inh 13.2%, PK Bst >57 and GBA activity >76.9.
CC1O[C@@H](OC2CC(O)[C@@]3(CO)C4C(O)C[C@@]5(C)C(C6=CC(=O)OC6)CC[C@]5(O)C4CC[C@]3(O)C2)C(O)C(O)C1O (stereo partly specified) was read as USP2a inh 3.9% and 15-hLO inh -0.2%.
For C[C@@H]1O[C@@H](O[C@H]2C[C@@H](O)[C@]3(CO)[C@@H]4C(CC[C@]3(O)C2)[C@@]2(O)CC[C@H](C3=CC(=O)OC3)[C@@]2(C)C[C@H]4O)[C@H](O)[C@H](O)[C@H]1O (stereo partly specified) the results were 15-hLO inh 5.2%[25.6 µM].
`CC1CCCCN1CC(=O)c1ccc2cc[nH]c2c1` (stereo unspecified) gave Tau fil binding 25.1µM*, Hsp90 Hop PPI -22.9% and 15-hLO inh -21.5%.
Cc1cc(N2CCOCC2)nc2ccc(NC(=O)CCC(=O)N3CCC4(CC3)OCCO4)cc12 was read as Tau fil binding -4.7%, USP2a inh 6.1%, Hsp90 Hop PPI -13.4%, 15-hLO inh 11.4% and GBA activity 4.68*.
For O=C(/C=C\c1ccc(Cl)cc1)N[C@@]12CCC(=O)[C@@H]3Oc4c(O)ccc5c4[C@@]31CCN(CC1CC1)[C@@H]2C5 the results were Tau fil binding inconclusive, Hsp90 Hop PPI -6.0% and 15-hLO inh -10.3%[25.6 µM].
Screening Cc1ccc(CN2C(=O)NC(=O)C3(Cc4c(nc5ccccn5c4=O)N4CCCCCC43)C2=O)cc1 (stereo unspecified) returned Tau fil binding 7.0%, USP2a inh 2.9%, Hsp90 Hop PPI -2.2%, 15-hLO inh -9.4%, PK Bst >57 and GBA activity >76.9.
For O=C(Nc1ccccc1OC(=O)N1CCCCC1)N1CCCCC1 the results were Tau fil binding -0.1%[11.4 µM], USP2a inh 4.3%[7.66 µM], Hsp90 Hop PPI 0.2%[11 µM] and 15-hLO inh 1.2%[11.4 µM].
For O=C(Cn1ncc2ccccc21)N1CCC2(CC1)OCCO2 the results were Tau fil binding 0.1%, USP2a inh -2.5%, Hsp90 Hop PPI 3.6%, 15-hLO inh 7.3%, PK Bst >57 and GBA activity >76.9.
For CSC1=NP(=S)(SC)N2CCCC2=C1C#N (stereo unspecified) the results were Tau fil binding -7.8%, USP2a inh 1.9%, Hsp90 Hop PPI -0.1%, 15-hLO inh -9.0%, PK Bst >57 and GBA activity >76.9.
For CC(C)(C)c1ccccc1O the results were Tau fil binding -6.6%, Hsp90 Hop PPI -9.6% and 15-hLO inh -3.7%.
C=CCc1c(C)[nH]c(=S)c(C#N)c1C was read as Tau fil binding -14.6%, USP2a inh 18.5%, Hsp90 Hop PPI -5.7%, 15-hLO inh 15.8µM*, PK Bst >57 and GBA activity >76.9.
CC(C)(C)c1cc(O)ccc1O was read as Tau fil binding -7.0%[11.4 µM], Hsp90 Hop PPI -0.6%[11 µM] and 15-hLO inh 20µM*.
Cc1cccc(C2=NCC(=O)N(CC(=O)NCc3ccco3)c3sc4c(c32)CCCC4)c1 was read as Tau fil binding 48.0%, USP2a inh 19.1%, Hsp90 Hop PPI -16.0%, 15-hLO inh 25.1µM*, PK Bst >57 and GBA activity >76.9.
NC(N)=Nc1ccc2[nH]c3c(c2c1)C[C@]1(O)[C@@H]2Cc4ccc(O)c5c4[C@]1(CCN2CC1CC1)[C@H]3O5 was read as Tau fil binding 58.1%, USP2a inh -2.4%, Hsp90 Hop PPI -22.9% and 15-hLO inh 1.26µM*.
For CN(C)C1=NC(N(C)C)=NP(N(C)C)(N(C)C)=N1 the results were Tau fil binding -5.3%, USP2a inh -1.7%, Hsp90 Hop PPI -2.9% and 15-hLO inh inconclusive.
CCC(C)NC(=O)c1c(N)n(Cc2ccc3c(c2)OCO3)c2nc3ccccc3nc12 (stereo unspecified) was read as Tau fil binding 95.9%, USP2a inh 34.0%, Hsp90 Hop PPI inconclusive, 15-hLO inh -15.6%, PK Bst >57 and GBA activity 15.1*.
`O=C1NC(=O)C(=O)C(=O)N1` gave USP2a inh 10µM* and 15-hLO inh -11.5%.
For Nc1c(Br)cc([N+](=O)[O-])cc1[N+](=O)[O-] the results were Tau fil binding -1.1%, Hsp90 Hop PPI -4.9% and 15-hLO inh -0.5%.
For COc1cc2c(cc1OC)[C@@H]1C(=O)c3ccc(OC)c(CC=C(C)C)c3OC1CO2 (stereo partly specified) the results were USP2a inh 9.3% and 15-hLO inh 15.8µM*.
For O=C(O)Cc1ccc([N+](=O)[O-])cc1[N+](=O)[O-] the results were Tau fil binding -2.5%[11.4 µM], Hsp90 Hop PPI -3.2%[11 µM] and 15-hLO inh 3.8%[11.4 µM].
Screening CCn1c(N)c(C(=O)NC)sc1=S returned Tau fil binding -6.4%, USP2a inh 7.8%, Hsp90 Hop PPI -3.4%, 15-hLO inh 3.98µM*, PK Bst >57 and GBA activity >76.9.
N#CCCCCC#N was read as Tau fil binding -5.8%, Hsp90 Hop PPI -5.0% and 15-hLO inh 2.5%.
COc1ccc(N2C(=O)CC(N3CC=C(c4ccccc4)CC3)C2=O)cc1 (stereo unspecified) was read as Tau fil binding -14.0%, Hsp90 Hop PPI -9.5% and 15-hLO inh inconclusive.
